In ChEMBL document CHEMBL3988442, “University of Dundee, Small-Polar-MMV Screening Library” (2021):
Out of some 48,000 compounds screened, about 13,000 (27%) showed an effect of 50% or more. The list shows a part of the results.

system: Wolbachia pipientis; assay: Anti-Wolbachia Cell-Based Screen; format: functional; design: scale not given: in the data most compounds retested in dose-response had high values; settings: 5 µM

Going from `Cn1cc(S(=O)(=O)NCCc2nnc3ccccn23)cn1` to `CCn1cc(S(=O)(=O)N2CCC(C)Sc3ccccc32)cn1` (centres undefined), the “Percent Effect” value falls from -3.582% to -6.533%.

Compared with `O=C(c1ncccn1)N1C[C@@H]2COC[C@]2(c2nnc(C3CC3)o2)C1`, `CC(=O)N1CCCC1c1csc(Nc2cnccn2)n1` (centres undefined) is lower in “Percent Effect” value: -0.5118% for the first, -5.394% for the second.

Going from `Cc1noc(C)c1CNC(=O)C1(NS(C)(=O)=O)CCCCC1` to `Cc1noc(C)c1-c1n[nH]c2c1CN(S(=O)(=O)c1cccs1)CC2`, the “Percent Effect” value rises from -47.58% to 16.83%.

Going from `Cc1ccc(C)c(CC(=O)NC2CCC(N3C(=O)CCC3=O)CC2)c1` (centres undefined) to `Cc1ccc(C)c(NC(=O)Cc2c(C)nc3c(c2C)c(=O)[nH]n3C)c1`, the “Percent Effect” value falls from 6.752% to 0.2479%.

Compared with `CCN1CCN(S(=O)(=O)c2cc(C)c(Cl)cc2Cl)CC1`, `CCn1cc(S(=O)(=O)N2CCN(S(=O)(=O)c3ccc(Br)s3)CC2)c(C)n1` is higher in “Percent Effect” value: 18.7% for the first, 110.7% for the second.

Compared with `CC1(C)OCC2(CO1)CN(S(=O)(=O)c1ccc(Br)s1)C2`, `CCc1ccc(S(=O)(=O)N2CC3(COC(C)(C)OC3)C2)s1` is lower in “Percent Effect” value: -6.121% for the first, -8.267% for the second.

First: CCn1cc(S(=O)(=O)N2CCN(S(=O)(=O)c3ccc(Br)s3)CC2)cn1
Second: Cn1cc(S(=O)(=O)N2CCN(S(=O)(=O)c3ccc(Br)s3)CC2)cn1
The “Percent Effect” value of the first is higher: 99.05% for the first, 96.55% for the second.

Compared with `CCn1cc(S(=O)(=O)N2CCCSc3ccccc32)cn1`, `CCC1CCCN(S(=O)(=O)c2cnn(C)c2)C1` (centres undefined) is higher in “Percent Effect” value: -3.262% for the first, 12.29% for the second.

Going from `O=C(NS(=O)(=O)c1ccc(F)cc1)C1CCOc2ccccc21` (centres undefined) to `CCOc1ccccc1NC(=O)CN(C)Cc1ccccc1Cl`, the “Percent Effect” value rises from -10.91% to 6.554%.

First: Cc1scc(C(=O)N2CCC3(CC(=O)NC3=O)C2)c1-c1ccccc1 (centres undefined)
Second: O=C(CCc1cccs1)N1CCc2[nH]nc(COc3ccccc3)c2C1
The “Percent Effect” value of the first is lower: -14.34% for the first, 98.05% for the second.

First: CS(=O)(=O)N1CCCC12CCN(Cc1nccs1)C2.O=C(O)C(F)(F)F (centres undefined)
Second: CCN1CCC2(CCN(Cc3nccs3)CC2)C1=O.O=C(O)C(F)(F)F
The “Percent Effect” value of the first is higher: -1.689% for the first, -3.246% for the second.

First: Cc1nc2c(c(C)c1CC(=O)NCc1ccccc1F)c(=O)[nH]n2C
Second: Cc1nc2c(c(C)c1CC(=O)Nc1ccccc1F)c(=O)[nH]n2C
The “Percent Effect” value of the first is higher: 107.2% for the first, -18.93% for the second.

First: Cc1ccc(CNC(=O)Cc2c(C)nc3c(c2C)c(=O)[nH]n3C)cc1
Second: Cc1nc2c(c(C)c1CC(=O)NCc1ccc(F)cc1)c(=O)[nH]n2C
The “Percent Effect” value of the first is higher: 114.9% for the first, 91.6% for the second.

Compared with `Cc1nc2c(c(C)c1CC(=O)Nc1ccnn1C(C)C)c(=O)[nH]n2C`, `Cc1ccc(C(C)NC(=O)Cc2c(C)nc3c(c2C)c(=O)[nH]n3C)o1` (centres undefined) is lower in “Percent Effect” value: -7.188% for the first, -8.138% for the second.

Compared with `Cc1nc2c(c(C)c1CC(=O)NCc1ccco1)c(=O)[nH]n2C`, `Cc1nc2c(c(C)c1CC(=O)NCc1cccs1)c(=O)[nH]n2C` is higher in “Percent Effect” value: 144% for the first, 165.2% for the second.

Compared with `Cc1nc2c(c(C)c1CC(=O)NC(C)c1ccccc1)c(=O)[nH]n2C` (centres undefined), `CCNC(=O)Cc1c(C)nc2c(c1C)c(=O)[nH]n2C` is higher in “Percent Effect” value: -24.46% for the first, -13.5% for the second.

Compared with `Cc1nc2c(c(C)c1CC(=O)NCc1cccc(C#N)c1)c(=O)[nH]n2C`, `Cc1ccsc1CNC(=O)Cc1c(C)nc2c(c1C)c(=O)[nH]n2C` is lower in “Percent Effect” value: 1.091% for the first, -0.5496% for the second.

Going from `Cc1cc(C)cc(NC(=O)Cc2c(C)nc3c(c2C)c(=O)[nH]n3C)c1` to `CCCNC(=O)Cc1c(C)nc2c(c1C)c(=O)[nH]n2C`, the “Percent Effect” value falls from 3.943% to -12.53%.

Going from `Cc1c(F)cc(C(=O)NCC(F)(F)F)cc1NCC(=O)N(C)C` to `CN(C)c1cccc(C(=O)Nc2cn(C)c(=O)n(C)c2=O)c1`, the “Percent Effect” value falls from 4.918% to -7.07%.

First: OCCn1cc(CN2CCN(CCOCC(F)(F)F)CC2)cn1
Second: NC(=O)c1cc(C2CCCN(CCOCC(F)(F)F)C2)n[nH]1 (centres undefined)
The “Percent Effect” value of the first is higher: 2.281% for the first, -1.839% for the second.

Compared with `CN(C)CC(=O)N1Cc2cc(N(C)C)ccc2C1c1cnco1` (centres undefined), `Cc1cnc(NC(=O)c2cccc(CN(C)Cc3ccno3)c2)s1` is higher in “Percent Effect” value: -12.83% for the first, 0.9625% for the second.

First: CC(C)C(C(=O)N(C)C)c1cccc(Cl)c1 (centres undefined)
Second: Cc1n[nH]c(C)c1CNCC(O)c1cccc(Cl)c1.Cl (centres undefined)
The “Percent Effect” value of the first is lower: -9.046% for the first, 7.117% for the second.

Compared with `COc1c(C(=O)N2CCC(COCc3ccccc3)C2)c(C)nn1C` (centres undefined), `O=C(CCc1ccco1)N1CCc2[nH]nc(COc3ccccc3)c2C1` is higher in “Percent Effect” value: -0.4444% for the first, 91.35% for the second.

Going from `O[C@H]1CC[C@@H](Cc2cc(-c3ccc(F)cc3)on2)O[C@@H]1CNCC1CC1` to `CC[C@H]1COCCN1C(=O)CCCn1nnc(-c2ccc(F)cc2)n1`, the “Percent Effect” value falls from 6.759% to -1.392%.

First: O=C(O)C(F)(F)F.O=C(O)C(F)(F)F.O=C(O)C(F)(F)F.c1cncc(OCc2n[nH]c3c2CN(Cc2cccs2)C3)c1
Second: O=C(O)C(F)(F)F.O=C(O)C(F)(F)F.c1ccc(OCc2n[nH]c3c2CN(Cc2cccs2)C3)nc1
The “Percent Effect” value of the first is lower: -32.3% for the first, -9.854% for the second.

Going from `COCc1n[nH]c2c1CN(Cc1cccs1)C2.O=C(O)C(F)(F)F` to `O=C(O)C(F)(F)F.OCCOCc1n[nH]c2c1CN(Cc1ccco1)C2`, the “Percent Effect” value rises from 1.549% to 3.715%.

Compared with `O=C(c1csnn1)N1CCc2[nH]nc(COc3cccc(Cl)c3)c2C1`, `CS(=O)(=O)N1CCc2[nH]nc(Cc3cccs3)c2C1` is higher in “Percent Effect” value: 7.373% for the first, 98.95% for the second.

First: COc1nc2c(cc1C(=O)N(C)Cc1[nH]nc3c1CCC3)CCC2
Second: CCN1CCCc2cc(CN3CCc4nc(C)[nH]c(=O)c4C3)ccc21
The “Percent Effect” value of the first is lower: 7.806% for the first, 122.7% for the second.

Compared with `OC(COCc1ccccc1Cl)CN1CC(n2cccn2)C1` (centres undefined), `CCn1nc2c(cc1=O)CN(Cc1ccc(-n3cccn3)cc1)CC2` is higher in “Percent Effect” value: -11.39% for the first, 7.019% for the second.

Compared with `Cc1nc(CN2CCCC(CCNS(C)(=O)=O)C2)c[nH]1` (centres undefined), `Cc1[nH]c(=O)[nH]c(=O)c1CN1CCCC(CCc2ccc(F)cc2F)C1` (centres undefined) is higher in “Percent Effect” value: -5.765% for the first, 2.06% for the second.

Going from `Cc1occc1C(=O)N1Cc2nccn2CC(CN2CCOCC2)C1.O=C(O)C(F)(F)F` (centres undefined) to `CCN1CCC2(CCN(c3ncccn3)CC2)C1=O.O=C(O)C(F)(F)F`, the “Percent Effect” value rises from -15.88% to 93.98%.

Compared with `CN(C)CCN(C)c1ccc(-c2nc(COc3ccccc3)no2)cn1`, `CN(Cc1ccc([S+](C)[O-])cc1)c1ccc(Br)cn1` (centres undefined) is lower in “Percent Effect” value: -2.014% for the first, -27.32% for the second.

Compared with `Cc1cc(C2CCC2)nc(N(C)Cc2cnccn2)n1`, `Cc1nc(N(C)C)nc(N(C)Cc2cnccn2)c1C` is higher in “Percent Effect” value: -5.292% for the first, 49.18% for the second.

Compared with `CCCN(CCC)S(=O)(=O)N(C)Cc1ccncc1`, `CN(Cc1ccncc1)c1cncc(Br)c1` is higher in “Percent Effect” value: 3.881% for the first, 97.92% for the second.

Compared with `COc1cc(F)ccc1N(C)Cc1ccncc1`, `CN(Cc1ccc([S+](C)[O-])cc1)c1cncc(Br)c1` (centres undefined) is higher in “Percent Effect” value: -8.772% for the first, 105.7% for the second.

First: CN(Cc1ccc([S+](C)[O-])cc1)c1cncc(Cl)n1 (centres undefined)
Second: CN(Cc1cnccn1)c1cncc(Br)c1
The “Percent Effect” value of the first is lower: -12.95% for the first, 109.1% for the second.

First: O=C(O)C(F)(F)F.O=C(O)C(F)(F)F.c1ccc(COC[C@H]2CC[C@H]3[C@H](CCN3c3ncccn3)O2)nc1
Second: COCCN1CCC2(CCN(c3ncccn3)CC2)C1=O.O=C(O)C(F)(F)F
The “Percent Effect” value of the first is lower: -2.736% for the first, 97.58% for the second.

Going from `Cc1cc(C2CCCN(CCc3ccccn3)C2)n[nH]1` (centres undefined) to `Cc1cc(C2CCCN(CCc3ccc4c(c3)CCO4)C2)n[nH]1` (centres undefined), the “Percent Effect” value rises from -3.98% to 104%.

Going from `NC(=O)c1cc(C2CCCN(Cc3ccc4c(c3)OCCO4)C2)n[nH]1` (centres undefined) to `NC(=O)c1cc(C2CCCN(CCc3ccc4c(c3)CCO4)C2)n[nH]1` (centres undefined), the “Percent Effect” value falls from 95.83% to 94.15%.

Compared with `O=C(C1COCCO1)N1CCN(Cc2ccc3c(c2)CCO3)CC1` (centres undefined), `O=C(NCC1CCOC1)N1CCN(Cc2ccc3c(c2)CCO3)CC1` (centres undefined) is lower in “Percent Effect” value: 2.717% for the first, -2.282% for the second.

First: O=C(C1CCCN(CCc2ccc3c(c2)CCO3)C1)N1CCCC1 (centres undefined)
Second: CCN1CCCc2cc(CN3CCc4c(nc(C)[nH]c4=O)C3)ccc21
The “Percent Effect” value of the first is lower: 96.85% for the first, 149.4% for the second.

Going from `COc1ccc(F)cc1CN1CCCC(c2cc(C(N)=O)[nH]n2)C1` (centres undefined) to `CCOCCN1CCCC(c2cc(C(N)=O)[nH]n2)C1` (centres undefined), the “Percent Effect” value falls from -1.722% to -3.243%.

Going from `CCc1cnc(CN2CCCC(c3cc(C)[nH]n3)C2)o1` (centres undefined) to `CCn1nc2c(cc1=O)CN(Cc1cc(C)on1)CC2`, the “Percent Effect” value rises from -1.395% to 0.747%.

First: CCc1cc(NCCNc2cccnc2)n2nccc2n1
Second: CCC(=O)N1CCCC1c1csc(Nc2cnccn2)n1 (centres undefined)
The “Percent Effect” value of the first is lower: -9.581% for the first, 122% for the second.

Compared with `CSCCC(=O)N1CCC(Oc2cc(C)ccc2F)(C(=O)O)CC1`, `COCCN1CCC2(CCN(Cc3cccs3)CC2)C1=O.O=C(O)C(F)(F)F` is higher in “Percent Effect” value: 3.058% for the first, 6.379% for the second.

Going from `CS(=O)(=O)N1CCOC2(CCCN(c3ncc(F)cn3)C2)C1` (centres undefined) to `CNC(=O)C1CCC2(CCN(c3ncc(C)cn3)CC2)CO1` (centres undefined), the “Percent Effect” value falls from 0.4401% to -6.735%.

Going from `CCC(C)(NCC(N)=O)c1nccs1` (centres undefined) to `NC(=O)CN(C(=O)c1c[nH]c2ncccc12)C1CCCC1`, the “Percent Effect” value rises from -7.734% to -3.753%.

Compared with `COCCN1CCC2(CCN(CC3CC3)CC2)C1=O.O=C(O)C(F)(F)F`, `CCc1cnc(N2CCC3(CCN(CC)C3=O)CC2)nc1` is lower in “Percent Effect” value: -9.065% for the first, -13.53% for the second.

Going from `COCC(=O)N1CCCC1c1csc(Nc2cnccn2)n1` (centres undefined) to `CCn1nc2c(cc1=O)CN(Cc1nc3ccccc3c(=O)[nH]1)CC2`, the “Percent Effect” value falls from 91.87% to -16.27%.

`CCCn1nc2c(cc1=O)CN(CCCN1CCCC1=O)CC2` was tested, and the “Percent Effect” value was -4.188%.
